# Results filed as inconclusive are left out. Active and inactive are the calls of the source. Calls follow the shape of the dose curve; as a rule, active = well fitted inhibition curve with a large enough effect; inconclusive = small, poorly fitted or top-dose-only effect; inactive = flat fitted curve, though single readings scatter.
# Biological target: Luciferin 4-monooxygenase (Photinus pyralis) (UniProt P08659)
# Test: Biochemical firefly luciferase enzyme assay for NPC (AID 624030); also: nearly all actives have a fitted effect of over 70% in size;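 as to activity change, negative = inhibition: purified P. pyralis luciferase at 10 nM with luciferin and ATP substrate; 0% = DMSO and -100% = full luciferase inhibition by PTC124 control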
# Conditions: purified P. pyralis luciferase, luminescence, 5 min; series mostly up to 24.9 µM; activity change, negative = inhibition: at the top concentration
# How it was run: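 Direct inhibition of firefly luciferase enzyme (10 nM final, 50 mM Tris Acetate) assessed by luminescence within 5 minutes. Percent activity scaled between DMSO and PTC124 positive control, with concentration-effect curves classified by fit quality and response.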
# Potency is read from the fitted curve at half-maximal effect.
# Sequence of Luciferin 4-monooxygenase (Photinus pyralis) (P08659 whole entry, looked up): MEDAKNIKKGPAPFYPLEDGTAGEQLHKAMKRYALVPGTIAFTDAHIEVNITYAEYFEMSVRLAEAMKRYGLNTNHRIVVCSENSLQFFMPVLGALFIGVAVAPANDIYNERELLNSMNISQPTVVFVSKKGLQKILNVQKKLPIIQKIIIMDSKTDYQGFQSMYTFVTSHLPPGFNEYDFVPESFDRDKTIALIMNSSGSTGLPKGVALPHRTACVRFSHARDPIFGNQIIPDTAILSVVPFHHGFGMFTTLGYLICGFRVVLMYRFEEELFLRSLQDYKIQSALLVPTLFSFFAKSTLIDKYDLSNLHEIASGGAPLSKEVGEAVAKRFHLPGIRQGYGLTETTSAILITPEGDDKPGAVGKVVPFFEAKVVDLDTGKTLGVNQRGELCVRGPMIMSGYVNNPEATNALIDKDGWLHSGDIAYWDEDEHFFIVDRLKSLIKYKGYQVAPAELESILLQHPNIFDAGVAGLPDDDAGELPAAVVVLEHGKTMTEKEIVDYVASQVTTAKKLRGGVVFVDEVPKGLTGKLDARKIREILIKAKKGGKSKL
Structure (SMILES),"activity change, negative = inhibition",Potency
CC1(C)S[C@H]2C(NC(=O)[C@@H](N)c3ccc(O)cc3)C(=O)N2[C@@H]1C(=O)O (some centres not stated),-9.68% [at 58.6 µM] (inactive),
CN(C)CCc1c[nH]c2ccc(CC3COC(=O)N3)cc12 (configuration not stated),0.0807% [at 58.6 µM] (inactive),
C[C@@]12CCC(=O)C=C1C=CC1C2CC[C@]2(C)C1CC[C@@]21CCC(=O)O1 (some centres not stated),-1.08% [at 58.6 µM] (inactive),
NC(CCC(=O)N[C@@H](CS)C(=O)NCC(=O)O)C(=O)O (some centres not stated),-4.56% [at 58.6 µM] (inactive),
CC(C)Oc1ccc2c(=O)cc(-c3ccccc3)oc2c1,,0.809 µM (active)
CCCCCCCCCc1ccc(OCCOCCOCCOCCOCCOCCOCCOCCOCCO)cc1,-6.41% [at 58.6 µM] (inactive),
CC(=O)O[C@@]1(C(C)=O)CCC2C3CC(C)C4=CC(=O)CC[C@@]4(C)C3CC[C@]21C (some centres not stated),-0.289% [at 58.6 µM] (inactive),
N[C@@H]1C(O)OC(CO)C(O)C1O (some centres not stated),-0.419% [at 58.6 µM] (inactive),
CC(=O)OCC(=O)[C@@]12OC3(CCCC3)OC1CC1C3CCC4=CC(=O)C=C[C@@]4(C)[C@]3(F)C(O)C[C@]12C (some centres not stated),0.368% [at 58.6 µM] (inactive),
CCC1OC(=O)CC(O)C(C)[C@@H](O[C@@H]2OC(C)[C@H](O[C@@H]3C[C@@](C)(O)C(O)C(C)O3)C(N(C)C)C2O)[C@H](CC=O)CC(C)C(=O)/C=C/C(C)=C/[C@@H]1COC1OC(C)C(O)C(OC)[C@@H]1OC (some centres not stated),7.01% [at 58.6 µM] (inactive),
C=Cc1c(C)/c2[n-]/c1=C\c1[n-]c(c(CC)c1C)/C=c1\[n-]c3c(c1C)C(=O)C(C(=O)[O-])C=3c1[n-]c(c(C)c1CCC(=O)[O-])\C=2.[Cu].[Na+].[Na+] (configuration not stated),,32.2 µM (active)
CCC(=O)O[C@@]1(C(=O)CCl)C(C)CC2C3CCC4=CC(=O)C=C[C@@]4(C)[C@]3(F)C(O)C[C@]21C (some centres not stated),1.85% [at 58.6 µM] (inactive),
